# Measurements as given in the supplement of paper PMC10981050.
# Where a name gives a salt, the structure may show the parent alone.
# Test system: MOLM14
# Assay: cell viability relative to vehicle control; higher = less cytotoxic
# Details: 10 µM; SRSF2 genotype: SRSF2 P95H/wt
# How it was run: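 Each screen used CRISPR-edited mutant and wild-type clones from four leukaemia lines. Compounds were acoustically dispensed at a single 10 µM dose, and CellTiter-Glo luminescence was read after 48 h with the supernatant first removed. Viability was analysed in Genedata Screener and given as percent of the on-plate vehicle control.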
row,SMILES,cell viability [%]
1,O=c1cc(-c2ccc(O)c(O)c2)oc2cc(O)c([C@@H]3O[C@H](CO)[C@@H](O)[C@H](O)[C@H]3O)c(O)c12 [Homoorientin],83.2
2,CC(C)(O)CC(=O)NCCn1ccc2ncnc(Nc3ccc(Oc4cccc(C(F)(F)F)c4)c(Cl)c3)c21,76.5
3,C=CC(=O)Nc1cccc(Nc2nc(Nc3ccc(OCCOC)cc3)ncc2F)c1,9.43
4,Cc1ncc(COP(=O)(O)O)c(C=O)c1O [Pyridoxal phosphate],100
5,NC(=O)c1cnccn1 [Pyrazinamide (Pyrazinoic acid amide)],103
6,O=C(O)c1ccc(O)c(O)c1 [Protocatechuic acid],96.8
7,O=C(NC(NC(=S)Nc1ccc(F)c([N+](=O)[O-])c1)C(Cl)(Cl)Cl)C(c1ccccc1)c1ccccc1 (centres undefined),1.5
8,O=C1CCN(c2ccccc2)N1 [Phenidone],100
9,C[C@@H]1CC[C@@]2(OC1)O[C@H]1C[C@H]3[C@@H]4CC=C5C[C@@H](O[C@@H]6O[C@H](CO)[C@@H](O)[C@H](O)[C@H]6O)CC[C@]5(C)[C@H]4CC[C@]3(C)[C@H]1[C@@H]2C [Trillin],84.5
10,COc1ccc(C[C@@H]2c3cc(Oc4cc(C[C@@H]5c6cc(O)c(OC)cc6CCN5C)ccc4O)c(OC)cc3CCN2C)cc1 [Isoliensinine],2.24
11,CCCCCCCCOc1ccccc1C(=O)Nc1ccc(C(=O)OCC[N+](C)(CC)CC)cc1 [Otilonium Bromide],76.7
12,COC(=O)c1cc(O)c(O)c(O)c1 [Methyl gallate],90.6
13,O=C(O)Cc1cccc2ccccc12 [Potassium 1-Naphthaleneacetate],90.8
14,O=c1[nH]c(=O)n([C@H]2C[C@H](O)[C@@H](CO)O2)cc1C(F)(F)F [Trifluridine (Viroptic)],52.7
15,C[C@@H](Oc1cc(-n2cnc3ccc(CN4CCN(C)CC4)cc32)sc1C(N)=O)c1ccccc1C(F)(F)F,16.8
16,COc1cccc(OC)c1C(=O)OCc1cc(O)ccc1O[C@@H]1O[C@H](CO)[C@@H](O)[C@H](O)[C@H]1O [Curculigoside],105
17,OC[C@@H](O)[C@@H](O)[C@H](O)[C@@H](O)CO [Sorbitol (Glucitol)],97.3
18,CC(=O)CCC=C(C)CCC=C(C)CCC=C(C)CCC=C(C)C [Teprenone],86.8
19,C[C@]12CC[C@@H]3c4ccc(O)cc4CC[C@H]3[C@@H]1CC[C@@H]2O [Estradiol],95.3
20,CCCNC(C)C(=O)Nc1c(C)csc1C(=O)OC (centres undefined) [Articaine HCl],106
21,O=C1N=C(N2CCOCC2)CN1c1ccc(Cl)cc1,94.8
22,COc1cc(N2CCC(N3CCN(C)CC3)CC2)ccc1Nc1ncnc(Nc2ccccc2S(=O)(=O)C(C)C)n1,28.4
23,C[Si](C)(C)CCOCn1ccc2c(-c3cn[nH]c3)ncnc21,95.9
24,C[C@@H]1CC[C@H]2C(C)(C)[C@H]3C[C@@]12CC[C@@]3(C)O [Cedrol],104
25,C[C@H]1c2cccc(O)c2C(O)=C2C(=O)[C@]3(O)C(O)=C(C(N)=O)C(=O)[C@@H](N(C)C)[C@@H]3[C@@H](O)[C@@H]21 [Doxycycline],102
26,CNC[C@H](O)[C@@H](O)[C@H](O)[C@H](O)CO [Meglumine],101
27,CC1=NN(c2ccccc2)C(=O)C1 [Edaravone (MCI-186)],96.3
28,"CN1CCN2c3ncccc3Cc3ccccc3C2C1 (centres undefined) [Mirtazapine (Remeron, Avanza)]",92.3
29,CC(O)C(O)c1cnc2nc(N)[nH]c(=O)c2n1 (centres undefined) [6-Biopterin],109
